What all share (settings): mRNA level, 48 h; actives raise or lower the signal
Read-out in assay [1]: Alkaline Phosphatase, Placental (ALPP) gene, ALPP (gene 250)
Nature of the assay: LTEA_HepaRG_ALPP: Life Technologies and Expression Analysis (LTEA) Assay for Alkaline Phosphatase, Placental (ALPP) gene using HepaRG (AID 2283468). In outline:
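Expression of ALPP was quantified by qRT-PCR against three housekeeping genes in human HepaRG cultures treated for 48 h with an eight-point concentration series up to 100 uM. Activity in either direction was fitted relative to 0.5% DMSO.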

Read-out in assay [2]: Bcl-2 (BAD) gene, BAD (gene 572)
The experiment in a line: LTEA_HepaRG_BAD: Life Technologies and Expression Analysis (LTEA) Assay for Bcl-2 (BAD) gene using HepaRG (AID 2283469). In outline: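 HepaRG, 48 h exposure, 8-pt half-log curve from 100 uM in 0.5% DMSO, duplicates. Readout: TaqMan qRT-PCR for BAD mRNA, housekeeping-normalised (ACTB/GAPDH/POLR2A); gain or loss fitted against DMSO baseline.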

Read-out in assay [3]: Bcl-2 (BAX) gene, BAX (gene 581)
Nature of the assay: LTEA_HepaRG_BAX: Life Technologies and Expression Analysis (LTEA) Assay for Bcl-2 (BAX) gene using HepaRG (AID 2283470). Put shortly:
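Gene expression measured by Fluidigm qRT-PCR with three housekeeping genes for normalisation. HepaRG cells, plated 48 h beforehand, treated 48 h at up to 100 uM (8-point, half-log) in 0.5% DMSO. Bidirectional fitting versus DMSO.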

Read-out in assay [4]: adenosine kinase (ADK) gene, ADK (gene 132)
Nature of the assay: LTEA_HepaRG_ADK: Life Technologies and Expression Analysis (LTEA) Assay for adenosine kinase (ADK) gene using HepaRG (AID 2283471). In outline: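 Read-out is ADK transcript level measured by qRT-PCR and normalised to three housekeeping genes. Cells are human HepaRG, dosed for 48 h at up to 100 uM in 0.5% DMSO. Gain or loss of signal is fitted against DMSO controls.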

Read-out in assay [5]: Alpha-fetoprotein (AFP) gene, AFP (gene 174)
Nature of the assay: LTEA_HepaRG_AFP: Life Technologies and Expression Analysis (LTEA) Assay for Alpha-fetoprotein (AFP) gene using HepaRG (AID 2283472). Put shortly: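 AFP transcript measured by TaqMan qRT-PCR with three housekeeping genes for normalization, after 48 h chemical treatment of HepaRG cells (top 100 uM, half-log steps, 0.5% DMSO). Gain or loss fitted against vehicle.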

Read-out in another assay: BCL2L11 (gene 10018)
The experiment in a line: LTEA_HepaRG_BCL2L11: Life Technologies and Expression Analysis (LTEA) Assay for Bcl-2 (BCL2L11) gene using HepaRG (AID 2283473). In outline:
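Cells were plated, cultured 48 h, switched to serum-free induction medium, then dosed in duplicate for 48 h at eight half-log concentrations up to 100 uM. Lysates underwent RNA isolation and TaqMan qRT-PCR; gain or loss versus DMSO was fitted.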

Read-out in assay [6]: Apolipoprotein A-V (APOA5) gene, APOA5 (gene 116519)
Nature of the assay: LTEA_HepaRG_APOA5: Life Technologies and Expression Analysis (LTEA) Assay for Apolipoprotein A-V (APOA5) gene using HepaRG (AID 2283474). In outline: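 Human liver HepaRG cells are treated 48 h with test chemicals (100 uM top, half-log dilutions, 0.5% DMSO). APOA5 mRNA induction or loss is measured by qRT-PCR relative to vehicle.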

Read-out in assay [7]: Apoptosis regulator Bcl-2 (Homo sapiens) (UniProt P10415)
The experiment in a line: LTEA_HepaRG_BCL2: Life Technologies and Expression Analysis (LTEA) Assay for Bcl-2 gene using HepaRG (AID 2283475). In outline:
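qRT-PCR of BCL2 transcript, normalized to three housekeeping genes (ACTB, GAPDH, POLR2A), after 48 h chemical exposure of HepaRG cells; concentrations top 100 uM with half-log dilutions, 0.5% DMSO vehicle, duplicates; changes up or down fitted relative to vehicle.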

Read-out in assay [8]: Bcl-2 (BID) gene, BID (gene 637)
Nature of the assay: LTEA_HepaRG_BID: Life Technologies and Expression Analysis (LTEA) Assay for Bcl-2 (BID) gene using HepaRG (AID 2283476). In outline: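 Duplicate 48 h treatments of HepaRG cells in serum-free induction medium spanned 100 uM downward in half-log steps, 0.5% DMSO. Transcript change quantified by qRT-PCR against three housekeeping genes, fitted up or down versus DMSO.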

Read-out in another assay: Caspase-3 (Homo sapiens) (UniProt P42574)
The experiment in a line: LTEA_HepaRG_CASP3: Life Technologies and Expression Analysis (LTEA) Assay for cysteine-aspartic acid protease (CASP3) using HepaRG (AID 2283477). Put shortly: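 In HepaRG liver cells dosed for 48 h at up to 100 uM (eight-point, duplicate), CASP3 expression changes are scored by qRT-PCR. Activity is fitted in both directions with 0.5% DMSO as baseline.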

Read-out in assay [9]: Cytochrome P450 (CYP24A1), CYP24A1 (gene 1591)
Nature of the assay: LTEA_HepaRG_CYP24A1: Life Technologies and Expression Analysis (LTEA) Assay for Cytochrome P450 (CYP24A1) using HepaRG (AID 2283478). In outline:
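Human liver HepaRG cultures receive each chemical for 48 h across an eight-point half-log series topping at 100 uM in 0.5% DMSO. Induction or suppression of CYP24A1 mRNA is scored relative to vehicle after housekeeping-gene normalization.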

Read-out in assay [10]: Cytochrome P450 (CYP1A2), CYP1A2 (gene 1544)
Nature of the assay: LTEA_HepaRG_CYP1A2: Life Technologies and Expression Analysis (LTEA) Assay for Cytochrome P450 (CYP1A2) using HepaRG (AID 2283479). In outline:
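Assesses CYP1A2 mRNA in human HepaRG liver cells after 48 h chemical exposure at up to 100 uM. Values come from qRT-PCR with bidirectional curve fitting relative to DMSO.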

Read-out in assay [11]: cysteine-aspartic acid protease (CASP8), CASP8 (gene 841)
Nature of the assay: LTEA_HepaRG_CASP8: Life Technologies and Expression Analysis (LTEA) Assay for cysteine-aspartic acid protease (CASP8) using HepaRG (AID 2283480). In outline:
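qRT-PCR readout of CASP8 mRNA, normalized to three housekeeping genes, after 48 h chemical exposure of HepaRG cells; 8-point half-log series, top 100 uM, 0.5% DMSO vehicle. Bidirectional curve fitting against DMSO baseline.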

Read-out in assay [12]: Cytochrome P450 (CYP2B6), CYP2B6 (gene 1555)
Nature of the assay: LTEA_HepaRG_CYP2B6: Life Technologies and Expression Analysis (LTEA) Assay for Cytochrome P450 (CYP2B6) using HepaRG (AID 2283481). In outline:
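Using 48 h treatment of HepaRG cells in serum-free induction medium, concentrations spanned half-log steps from 100 uM in 0.5% DMSO vehicle. CYP2B6 mRNA induction or loss is scored by qRT-PCR against DMSO.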

Read-out in assay [13]: Cytochrome P450 2C19 (Homo sapiens) (UniProt P33261)
The experiment in a line: LTEA_HepaRG_CYP2C19: Life Technologies and Expression Analysis (LTEA) Assay for CYP2C19 using HepaRG (AID 2283482). Put shortly: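 Human HepaRG liver cells received test chemicals for 48 h (highest 100 uM, half-log dilutions in 0.5% DMSO). CYP2C19 mRNA induction or loss is read by multiplexed qRT-PCR and fitted in both directions versus vehicle.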

Read-out in another assay: CYP2C8 (gene 1558)
Nature of the assay: LTEA_HepaRG_CYP2C8: Life Technologies and Expression Analysis (LTEA) Assay for CYP2C8 using HepaRG (AID 2283483). In outline: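 HepaRG (human liver line), 48 h chemical exposure, 8-pt half-log series from 100 uM, 0.5% DMSO vehicle. Readout: CYP2C8 transcript by qRT-PCR, housekeeping-normalized. Bidirectional fit vs DMSO baseline.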

Read-out in the next assay: CYP2C9 (gene 1559)
Nature of the assay: LTEA_HepaRG_CYP2C9: Life Technologies and Expression Analysis (LTEA) Assay for CYP2C9 using HepaRG (AID 2283484). In outline:
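HepaRG, 48 h dosing, 8-pt half-log series, top 100 uM, 0.5% DMSO vehicle. Read-out: CYP2C9 transcript by TaqMan qRT-PCR, housekeeping-normalized (ACTB/GAPDH/POLR2A). Gain or loss fitted vs DMSO baseline.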

Read-out in the next assay: CYP2E1 (gene 1571)
The experiment in a line: LTEA_HepaRG_CYP2E1: Life Technologies and Expression Analysis (LTEA) Assay for CYP2E1 using HepaRG (AID 2283485). Put shortly:
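CYP2E1 transcript measured by Fluidigm qRT-PCR against three housekeeping genes in human HepaRG cells treated 48 h (top 100 uM, half-log steps, 0.5% DMSO vehicle). Gain or loss fitted relative to DMSO baseline.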

Read-out in a further assay: CYP4A11 (gene 1579)
The experiment in a line: LTEA_HepaRG_CYP4A11: Life Technologies and Expression Analysis (LTEA) Assay for CYP4A11 using HepaRG (AID 2283486). Put shortly: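 Readout is CYP4A11 mRNA induction or suppression (qRT-PCR, ACTB/GAPDH/POLR2A normalization) in human HepaRG cells after 48 h chemical treatment, concentrations to 100 uM in 0.5% DMSO, fitted bidirectionally against vehicle.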

Read-out in assay [14]: Cytochrome P450 3A4 (Homo sapiens) (UniProt P08684)
Nature of the assay: LTEA_HepaRG_CYP3A4: Life Technologies and Expression Analysis (LTEA) Assay for CYP3A4 using HepaRG (AID 2283487). Put shortly: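 HepaRG, 48 h exposure, 8-pt CRC from 100 uM (half-log), 0.5% DMSO, duplicates; serum-free induction medium. Readout: CYP3A4 mRNA, qRT-PCR, ACTB/GAPDH/POLR2A normalization. Bidirectional fit vs DMSO.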

The source made the active and inactive calls. Rule for the calls: active = hit-call score of the fitted dose curve at least 0.9, where 1 is the maximum; inactive = score below 0.9.

Chain of Apoptosis regulator Bcl-2 (Homo sapiens) (P10415 whole entry, looked up): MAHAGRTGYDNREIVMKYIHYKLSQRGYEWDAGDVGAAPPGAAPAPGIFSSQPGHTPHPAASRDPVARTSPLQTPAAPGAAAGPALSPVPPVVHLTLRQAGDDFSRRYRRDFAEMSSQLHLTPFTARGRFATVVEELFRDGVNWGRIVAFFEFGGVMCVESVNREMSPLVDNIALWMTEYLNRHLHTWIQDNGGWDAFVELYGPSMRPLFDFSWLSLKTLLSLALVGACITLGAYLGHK
Chain of Cytochrome P450 3A4 (Homo sapiens) (P08684 whole entry, looked up): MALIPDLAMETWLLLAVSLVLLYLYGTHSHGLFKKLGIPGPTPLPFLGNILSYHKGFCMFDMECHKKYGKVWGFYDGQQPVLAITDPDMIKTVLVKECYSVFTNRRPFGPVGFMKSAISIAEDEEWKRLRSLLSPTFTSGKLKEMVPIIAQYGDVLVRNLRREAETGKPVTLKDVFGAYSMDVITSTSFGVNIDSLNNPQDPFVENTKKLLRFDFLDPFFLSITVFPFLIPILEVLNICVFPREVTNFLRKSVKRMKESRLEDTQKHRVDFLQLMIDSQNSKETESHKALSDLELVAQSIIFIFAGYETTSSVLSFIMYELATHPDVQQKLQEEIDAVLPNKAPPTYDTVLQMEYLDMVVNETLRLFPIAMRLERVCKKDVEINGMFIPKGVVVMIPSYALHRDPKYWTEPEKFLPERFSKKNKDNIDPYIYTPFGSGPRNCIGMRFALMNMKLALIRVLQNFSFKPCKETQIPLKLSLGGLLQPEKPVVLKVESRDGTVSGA
Chain of Caspase-3 (Homo sapiens) (P42574 whole entry, looked up): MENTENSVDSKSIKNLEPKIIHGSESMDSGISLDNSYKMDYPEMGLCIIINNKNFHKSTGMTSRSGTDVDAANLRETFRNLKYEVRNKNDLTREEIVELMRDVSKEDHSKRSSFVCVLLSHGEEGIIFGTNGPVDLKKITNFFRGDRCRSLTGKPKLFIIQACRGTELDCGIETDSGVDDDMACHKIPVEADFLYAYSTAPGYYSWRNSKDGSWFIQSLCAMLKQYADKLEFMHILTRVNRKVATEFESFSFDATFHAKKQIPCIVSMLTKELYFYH
Chain of Cytochrome P450 2C19 (Homo sapiens) (P33261 whole entry, looked up): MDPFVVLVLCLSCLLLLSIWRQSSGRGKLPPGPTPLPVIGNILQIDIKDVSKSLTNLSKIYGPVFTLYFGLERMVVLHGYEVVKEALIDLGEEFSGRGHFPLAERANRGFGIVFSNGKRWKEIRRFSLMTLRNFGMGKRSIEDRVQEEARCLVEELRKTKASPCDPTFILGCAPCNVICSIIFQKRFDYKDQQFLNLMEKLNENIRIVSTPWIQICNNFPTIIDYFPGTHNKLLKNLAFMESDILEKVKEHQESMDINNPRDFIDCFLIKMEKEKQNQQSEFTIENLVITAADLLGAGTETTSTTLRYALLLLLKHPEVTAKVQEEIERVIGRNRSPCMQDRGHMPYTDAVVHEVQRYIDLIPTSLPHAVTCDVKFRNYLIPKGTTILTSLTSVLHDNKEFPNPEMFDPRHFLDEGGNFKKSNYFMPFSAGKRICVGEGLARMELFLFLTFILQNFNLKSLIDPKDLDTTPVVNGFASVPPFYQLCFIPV

In the case of `Oc1ccccc1-c1ccccc1`, the molecule was called inactive (in assay [1]; in assay [2]; in assay [3]; in assay [4]; in [5]; with BCL2L11 (gene 10018)). The result (in assay [6]; in assay [7]; in [8]; with Caspase-3 (Homo sapiens); in assay [9]; in assay [10]) was inactive. Moreover, the call (in [11]; in assay [12]; in assay [13]; in the assay with CYP2C8 (gene 1558); with CYP2C9 (gene 1559); in the assay with CYP2E1 (gene 1571)) was inactive. In addition, the call (with CYP4A11 (gene 1579); in assay [14]) was inactive.
The AC50 is the concentration giving half of the maximal activity seen. Regarding `COP(=S)(OC)Oc1nc(Cl)c(Cl)cc1Cl`, the outcome (in assay [1]; in assay [2]; in assay [3]; in assay [4]; in assay [5]; with BCL2L11 (gene 10018)) was inactive. Besides, the outcome (in [6]; in assay [7]; in assay [8]; in the assay with Caspase-3 (Homo sapiens); in [9]; in assay [11]) was inactive. The molecule was classed as inactive (in [12]; in assay [13]; in the assay with CYP2C8 (gene 1558); in the assay with CYP2C9 (gene 1559); with CYP2E1 (gene 1571); with CYP4A11 (gene 1579)). Also, in assay [14], the result was inactive. Moreover, the concentration at half-maximal activity (AC50) in assay [10] was 66.5 µM (active).
In the case of `COC(=O)c1ccccc1C(=O)OC`, the molecule was classed as inactive (in [1]; in [2]; in assay [3]; in assay [4]; in assay [5]; with BCL2L11 (gene 10018)). For the same molecule, the call (in assay [6]; in [7]; in assay [8]; with Caspase-3 (Homo sapiens); in assay [9]; in [10]) was inactive. For the same molecule, the result (in assay [11]; in assay [12]; in assay [13]; in the assay with CYP2C8 (gene 1558); with CYP2C9 (gene 1559); with CYP2E1 (gene 1571)) was inactive. For the same molecule, the outcome (with CYP4A11 (gene 1579); in assay [14]) was inactive.
On to `CCOC(=O)C(Cl)Cc1cc(-n2nc(C)n(C(F)F)c2=O)c(F)cc1Cl` (stereo not given), for which the call (in assay [1]; in assay [2]; in assay [3]; in assay [4]; in assay [5]; with BCL2L11 (gene 10018)) was inactive. Further, the molecule was classed as inactive (in assay [6]; in assay [7]; in [8]; with Caspase-3 (Homo sapiens); in assay [9]; in assay [10]). The molecule was called inactive (in assay [11]; with CYP2E1 (gene 1571); with CYP4A11 (gene 1579)). Besides, the half-maximal activity concentration (AC50) in [12] was 50 µM (active); in assay [13] it was 41.1 µM (active); with CYP2C8 (gene 1558), 23.3 µM (active); with CYP2C9 (gene 1559), 25.5 µM (active); in [14], 18.7 µM (active).
